Test results published in PubChem BioAssay (NCATS).
Where “and” joins values, the source holds several entries; their conditions need not be identical. Identical values can stand only once. Inconclusive results are not listed. Where a call stands in place of a potency, no number is given. Calls of active or inactive are those of the source. Unless noted, calls follow the shape of the dose curve; as a rule, active = well fitted curve in the direction sought with a large enough effect; inconclusive = small, poorly fitted or top-dose-only effect, or another doubt; inactive = no such curve, though single readings can be large; an effect the other way counts as inactive or inconclusive.

Experiments:
[1] = molecular target: Cytochrome P450 1A2 (Homo sapiens) (UniProt P05177); assay: p450-cyp1a2 (AID 410; calls by dose curve; also: potency is read from the fitted curve at half-maximal effect)
Outline: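 Inhibition was calculated relative to 57 uM furafylline (full inhibition). The reaction used human CYP1A2 at 20nM with Luciferin-ME at its Km, 100uM, driven by an NADPH-regenerating system for 60 min at room temperature.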

[2] = molecular target: Glucocorticoid receptor (Homo sapiens) (UniProt P04150); assay: GR-GFP Redistribution (AID 450;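 active = compounds whose dose series gives a full or clear partial fitted curve of increased nuclear translocation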; also: potency is read from the fitted curve at half-maximal effect); conditions: U2OS GR-GFP nuclear translocation, laser cytometry, 2 h
[3] = molecular target: Glucocorticoid receptor (Homo sapiens) (UniProt P04150); assay: GR-EFC Redistribution (AID 451; calls by dose curve; also: potency is read from the fitted curve at half-maximal effect); conditions: CHO-K1 GR-EFC translocation, beta-gal luminescence, 2 h
Outline: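 CHO-K1 cells stably expressing nuclear-localized β-gal enzyme acceptor and GR fused C-terminally to the enzyme donor fragment; ligand-driven nuclear translocation restores β-gal by complementation. Compounds titrated up to 46 uM final, 2 h at 37 °C; luminescence read.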

[4] = molecular target: Mitogen-activated protein kinase 10 (Mus musculus) (UniProt Q61831); assay: JNK3 AlphaScreen Assay (AID 530; active = well fitted curve in either direction with a large enough effect, not every such curve was filed as active;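 also: kinase came from lysate of stimulated human HepG2 cells; signal reports phosphorylation of biotinylated GST-cJun 1-79 at Ser73 with 10 µM ATP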)
Outline: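 JNK3 came from HepG2 lysates pre-activated with IL-1beta and TNF-alpha and phosphorylated biotinylated GST-cJun (1-79) at 10 uM ATP, pH 7.6, room temperature. Compounds were titrated. AlphaScreen signal used anti-phospho-cJun (Ser73) antibody.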

[5] = molecular target: Cytochrome P450 2C9 (Homo sapiens) (UniProt P11712); assay: qHTS Assay for Inhibitors and Substrates of Cytochrome P450 2C9 (AID 883); also: potency is read from the fitted curve at half-maximal effect; nearly all actives have a fitted effect of over 60% in size
Outline: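 A luminogenic readout tracked human CYP2C9 (10nM) converting deoxyluciferin (100uM, at KM) in 25mM KPO4 during 60 min at 37C with regenerated NADPH. Values normalized to 57uM sulphaphenazole as complete inhibition.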

[6] = molecular target: Cytochrome P450 3A4 (Homo sapiens) (UniProt P08684); assay: qHTS Assay for Activators of Cytochrome P450 3A4 (AID 885); also: nearly all actives have a fitted effect of over 65% in size
Outline: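 Steps: enzyme/substrate mix dispensed; compound added, 10 min RT; NADPH regeneration solution added, 60 min RT; luciferin detection buffer stops reaction; 20 min later luminescence measured.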

[7] = molecular target: Ubiquitin carboxyl-terminal hydrolase 1 (Homo sapiens) (UniProt O94782); assay: Inhibitors of USP1/UAF1: Pilot qHTS (AID 504865);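 also: rhodamine fluorescence freed from ubiquitin-rhodamine substrate followed over time; top concentration of the series differs between compounds; nearly all actives have a fitted effect of over 35% in size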
Outline: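 Enzyme-free wells gave the negative control, while test wells held 1nM USP1/UAF1 preincubated with compound for 15 min at room temperature. Ub-Rho at 150nM final started the reaction, and fluorescence at 480/540 nm was recorded kinetically.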

[8] = molecular target: DNA dC->dU-editing enzyme APOBEC-3G (Homo sapiens) (UniProt Q9HC16); assay: qHTS for inhibitors of Vif-A3G interactions: Validation (AID 588379)
Outline: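 HeLa cells stably expressing Vif and A3G-eYFP, 700 cells/well, incubated overnight at 37 deg C, then exposed to compound overnight at 37 deg C. Inhibition of Vif-mediated degradation read as increased yellow fluorescence (Ex 488/Em 500-530) by laser-scanning cytometry.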

Furin (Homo sapiens) = Furin (Homo sapiens) (UniProt P09958); assay: Furin counterscreen qHTS for Zika virus inhibitors (AID 1347149); also: nearly all actives have a fitted effect of over 70% in size; also: potency is read from the fitted curve at half-maximal effect;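 as to activity change, negative = inhibition: purified recombinant full-length human furin enzyme at 5 nM; fluorescence gain from furin cutting a BOC-RVRR-AMC peptide substrate over 15 min; top concentration of the series differs between compounds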
Outline: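 Fluorogenic cleavage of BOC-RVRR-AMC (2 microM final, Km ~15 µM) was monitored (ex 340, em 450 nm) at 37C after 15 min RT preincubation of 5 nM furin with compounds in HEPES pH 7.0 buffer with CaCl2 and Triton X-100. Percent inhibition was fitted to a 4-parameter Hill curve.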

[9] = test system: Zika virus NS2B-NS3 protease (linked construct); assay: Confirmatory screen NINDS AMC qHTS for Zika virus inhibitors (AID 1347152); also: potency is read from the fitted curve at half-maximal effect; nearly all actives have a fitted effect of over 70% in size
Outline: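 Concentration-response confirmation used the NINDS linked protease (NS2B hydrophilic domain joined to NS3 protease domain), 1 nM, with a 15-min compound preincubation. Substrate, Nle-KRR-AMC at 10 microM, was read by UV fluorescence before and after 15 min.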

[10] = test system: Zika virus NS2B-NS3 protease (unlinked complex); assay: Confirmatory screen GU AMC qHTS for Zika virus inhibitors (AID 1347153); also: nearly all actives have a fitted effect of over 70% in size
Outline: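 Fluorescence change (ex 340/em 450 nm) over 15 min, ~20% substrate conversion, normalized to no-inhibitor and no-enzyme controls, then Hill-fitted. Unlinked protease at 25 nM; AMC peptide 10 µM.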

[11] = test system: Zika virus NS2B-NS3 protease; assay: Primary screen GU AMC qHTS for Zika virus inhibitors (AID 1347154); also: nearly all actives have a fitted effect of over 70% in size; also: potency is read from the fitted curve at half-maximal effect
Outline: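 Unlinked Zika NS2B hydrophilic domain/NS3 protease domain noncovalent complex (25 nM final) in 10 mM Tris-HCl pH 8.0, 0.01% Tween 20, with AMC peptide substrate. Fluorescence (ex 340, em 450 nm) change over 15 min, room temperature; percent inhibition fitted to 4-parameter Hill equation.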

[12] = Confirmatory screen NINDS Rhodamine qHTS for Zika virus inhibitors (AID 1347161); also: nearly all actives have a fitted effect of over 60% in size; also: potency is read from the fitted curve at half-maximal effect;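 as to activity change, negative = inhibition: purified Zika NS2B-NS3 protease with linked NS2B cofactor domain and Rhodamine110 peptide substrate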
Outline: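 Purified linked NS2B-NS3 protease (NS2B hydrophilic domain joined to NS3 protease by flexible linker), 25 nM in 10 mM Tris-HCl pH 8.0, 0.01% Tween 20. Compounds titrated, 15 min preincubation at room temperature; 1.5 microM Rhodamine110 substrate, FITC fluorescence change over 15 min.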

[13] = Vero cells viability qHTS for Zika virus inhibitors (AID 1347167)
Outline: (§1)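 Counter-screen for cytotoxicity of hits from NS2B-NS3 protease qHTS. Overnight-attached cells (2.5 x 10^5 cells/mL, DMEM/4% FBS) were dosed in titration, incubated 24 to 48 hours, then assayed by CellTiter Glo.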

[14] = HepG2 cells viability qHTS for Zika virus inhibitors (AID 1347168)
Outline: as §1

[15] = Tertiary RLuc qRT-PCR qHTS assay for Zika virus inhibitors (AID 1347169); also: nearly all actives have a fitted effect of over 55% in size; also: potency is read from the fitted curve at half-maximal effect; as to activity change, negative = inhibition: top concentration of the series differs between compounds
Outline: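 Inhibition of ZIKV-RLuc replication in Vero cells, read as Renilla luminescence 1-1.5 hrs after live-cell substrate addition, following 48-72 hrs infection at MOI 1-2 in presence of compound.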

[16] = molecular target: Nucleoprotein (Lymphocytic choriomeningitis virus (strain Armstrong)) (UniProt P09992); assay: qHTS for Inhibitors of the Functional Ribonucleoprotein Complex (vRNP) of Lymphocytic Choriomeningitis Arenaviruses (LCMV): LCMV Primary Screen - GLuc reporter signal (AID 1347086; calls by dose curve; also: nearly all actives have a fitted effect of over 70% in size)
[17] = Counterscreen qHTS for small molecule stabilizers of the endoplasmic reticulum resident proteome: GLuc-NoTag assay (AID 1508627);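 also: SH-SY5Y cells given compound then 100 nM thapsigargin to empty ER calcium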
Outline: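 SH-SY5Y cells stably expressing constitutively secreted GLuc (no SERCaMP tag) were pre-incubated 5 h, treated with compound for 19 h, then 100 nM thapsigargin for 4 h at 37C; medium GLuc read by coelenterazine luminescence.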

[18] = Cell Viability qHTS for small molecule stabilizers of the endoplasmic reticulum resident proteome (AID 1508629); conditions: cell viability counter-screen, 100 nM thapsigargin for final 4 h;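 also: human SH-SY5Y neuroblastoma cells carrying the GLuc-SERCaMP reporter; compound exposure about 46 h in total before the viability read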
[19] = Primary qHTS for small molecule stabilizers of the endoplasmic reticulum resident proteome: Secreted ER Calcium Modulated Protein (SERCaMP) assay (AID 1508630); also: potency is read from the fitted curve at half-maximal effect
Outline: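 GLuc-SERCaMP-expressing SH-SY5Y cells, pretreated 16 h with compound, are challenged with thapsigargin to empty ER calcium stores; after 4 h, coelenterazine is added directly to the medium and luminescence is imaged.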

[20] = molecular target: Cytochrome P450 3A4 (Homo sapiens) (UniProt P08684); assay: qHTS Assay for Inhibitors and Substrates of Cytochrome P450 3A4 (AID 884); also: nearly all actives have a fitted effect of over 50% in size
Outline: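 20 nM human CYP3A4 with 25 uM Luciferin-PPXE (at KM) in 200 mM KPO4, preincubated 10 min with compound; NADPH regeneration started a 60 min RT reaction. Luciferin detected by luminescence, normalized to 57 uM ketoconazole as full inhibition.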

[21] = Confirmation and Secondary Assay for Modulators of Hemoglobin Beta Chain Splicing at IVS2 654 locus (AID 910);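 also: per-well total GFP intensity by laser scanning cytometry after 2-day treatment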
Outline: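 HeLa cells stably carrying EGFP interrupted by mutant beta-globin IVS2-654 intron (CMV-driven) were treated with compound for 2 days at 37C; corrected splicing was scored as total peak GFP intensity per well (488 nm excitation, 500-520 nm emission).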

[22] = Confirmation and Secondary Assay for Modulators of Hemoglobin Beta Chain Splicing at IVS2 705 locus (AID 930);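 also: HeLa cells stably expressing the EGFP-705 splicing reporter; GFP fluorescence per well restored by corrected splicing of the IVS2-705 intron in EGFP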
Outline: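 Per-well GFP, captured at 1 x 8 µm resolution with 488 nm excitation, served as the read-out for HeLa EGFP-705 cells incubated 2 days with test compound versus DMSO.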

[23] = Confirmatory screen GU Rhodamine qHTS for Zika virus inhibitors qHTS (AID 1347157)
Outline: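 Unlinked NS2B/NS3, 25 nM; Rhod110 peptide, 1.5 microM; compounds, up to 114 microM. Reaction run 15 min at RT in 10 mM Tris-HCl pH 8.0, 0.01% Tween 20; kinetic fluorescence change fitted with a 4-parameter Hill model.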

[24] = test system: Zika virus NS2B-NS3 protease (linked); assay: 384 well plate NINDS AMC confirmatory qHTS for Zika virus inhibitors (AID 1347163); conditions: Recombinant NS2B-NS3 protease, Ac-VKTGKR-AMC fluorescence; also: potency is read from the fitted curve at half-maximal effect; nearly all actives have a fitted effect of over 50% in size
Outline: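 Linked protease 5/30/60 nM final; cpds up to 1 mM final, ~15 min preinc. Substrate Ac-VKTGKR-AMC 30 microM final. RT, dark, 25 min; FI ex 355/em 460; normalized to no-enzyme/no-inhibitor ctrls.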

[25] = test system: Zika virus NS2B-NS3 protease (linked construct); assay: 384 well plate NINDS Rhodamine confirmatory qHTS for Zika virus inhibitors (AID 1347164); also: potency is read from the fitted curve at half-maximal effect; nearly all actives have a fitted effect of over 65% in size
Outline: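 Cleavage of Ac-LKRR-Rhodamine 110 (10 microM final) by linked protease (final 5, 30 or 60 nM) was followed as fluorescence at 485/538 nm after 25 min, room temperature, dark. Compounds preincubated ~15 min.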

[26] = qHTS Assay for Lipid Storage Modulators (AID 1519; calls by dose curve); conditions: Drosophila S3 cells, BODIPY lipid droplet/cell ratio, laser cytometry, cells loaded with oleic acid
Outline: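 Cells seeded at 5,000 per well were treated with compounds over a concentration series and loaded with oleic acid (400 uM, as added). Lipid droplet fluorescence (488 nm excitation, 500-530 nm channel) was read by laser-scanning cytometry and normalized to 20 uM Triacsin C.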

Furin (Homo sapiens), sequence (P09958 whole entry, looked up): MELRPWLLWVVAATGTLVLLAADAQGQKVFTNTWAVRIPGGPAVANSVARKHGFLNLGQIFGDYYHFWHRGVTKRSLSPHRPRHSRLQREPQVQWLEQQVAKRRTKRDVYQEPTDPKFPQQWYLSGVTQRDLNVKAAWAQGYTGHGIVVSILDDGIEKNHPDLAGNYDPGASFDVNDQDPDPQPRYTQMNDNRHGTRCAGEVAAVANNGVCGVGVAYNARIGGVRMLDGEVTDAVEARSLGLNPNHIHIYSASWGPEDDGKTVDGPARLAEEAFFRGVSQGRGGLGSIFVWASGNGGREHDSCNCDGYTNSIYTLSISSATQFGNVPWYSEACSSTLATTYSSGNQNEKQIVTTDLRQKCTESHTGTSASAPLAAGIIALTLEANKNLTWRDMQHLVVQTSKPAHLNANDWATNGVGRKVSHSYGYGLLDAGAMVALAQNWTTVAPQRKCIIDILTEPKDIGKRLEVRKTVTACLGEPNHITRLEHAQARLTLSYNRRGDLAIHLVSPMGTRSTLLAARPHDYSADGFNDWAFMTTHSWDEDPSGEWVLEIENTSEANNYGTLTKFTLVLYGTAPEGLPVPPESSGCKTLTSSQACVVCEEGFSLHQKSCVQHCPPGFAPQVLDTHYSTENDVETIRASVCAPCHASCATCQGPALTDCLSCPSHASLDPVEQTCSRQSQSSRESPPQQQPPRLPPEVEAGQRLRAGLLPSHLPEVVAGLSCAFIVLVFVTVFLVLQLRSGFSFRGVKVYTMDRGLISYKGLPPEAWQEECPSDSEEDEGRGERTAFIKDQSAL
Glucocorticoid receptor (Homo sapiens), sequence (P04150 whole entry, looked up, the tested form may be a part): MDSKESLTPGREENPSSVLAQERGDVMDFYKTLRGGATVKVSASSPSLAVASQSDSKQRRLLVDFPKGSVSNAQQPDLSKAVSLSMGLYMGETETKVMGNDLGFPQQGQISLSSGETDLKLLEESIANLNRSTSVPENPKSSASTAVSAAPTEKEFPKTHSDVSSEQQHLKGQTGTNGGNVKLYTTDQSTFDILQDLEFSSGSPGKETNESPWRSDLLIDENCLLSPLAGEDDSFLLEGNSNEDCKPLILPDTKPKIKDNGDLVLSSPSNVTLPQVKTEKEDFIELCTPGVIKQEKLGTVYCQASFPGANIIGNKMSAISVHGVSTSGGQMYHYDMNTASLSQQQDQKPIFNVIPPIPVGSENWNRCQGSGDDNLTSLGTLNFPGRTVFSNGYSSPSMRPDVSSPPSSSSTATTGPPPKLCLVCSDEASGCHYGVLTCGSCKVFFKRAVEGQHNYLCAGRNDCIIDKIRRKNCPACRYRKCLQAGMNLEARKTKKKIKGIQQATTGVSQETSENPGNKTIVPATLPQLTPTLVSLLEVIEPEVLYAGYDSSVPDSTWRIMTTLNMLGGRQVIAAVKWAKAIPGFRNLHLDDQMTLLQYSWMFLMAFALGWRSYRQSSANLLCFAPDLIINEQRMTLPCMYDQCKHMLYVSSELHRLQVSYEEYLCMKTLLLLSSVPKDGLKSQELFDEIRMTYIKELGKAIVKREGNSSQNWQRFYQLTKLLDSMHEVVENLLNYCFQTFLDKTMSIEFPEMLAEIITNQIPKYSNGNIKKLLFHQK
Cytochrome P450 3A4 (Homo sapiens), sequence (P08684 whole entry, looked up): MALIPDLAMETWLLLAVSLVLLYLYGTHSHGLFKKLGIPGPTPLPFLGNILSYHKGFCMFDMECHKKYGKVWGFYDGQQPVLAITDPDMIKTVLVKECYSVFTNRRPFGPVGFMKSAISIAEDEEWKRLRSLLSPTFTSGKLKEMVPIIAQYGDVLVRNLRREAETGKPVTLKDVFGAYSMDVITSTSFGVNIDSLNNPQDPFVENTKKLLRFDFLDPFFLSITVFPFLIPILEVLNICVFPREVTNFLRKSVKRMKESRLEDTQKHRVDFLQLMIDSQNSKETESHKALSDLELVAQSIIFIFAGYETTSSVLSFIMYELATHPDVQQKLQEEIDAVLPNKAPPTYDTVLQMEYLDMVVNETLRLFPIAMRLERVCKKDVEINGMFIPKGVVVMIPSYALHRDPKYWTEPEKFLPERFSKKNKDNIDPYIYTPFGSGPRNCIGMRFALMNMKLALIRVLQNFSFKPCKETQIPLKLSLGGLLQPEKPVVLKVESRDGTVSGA
Nucleoprotein (Lymphocytic choriomeningitis virus (strain Armstrong)), sequence (P09992 whole entry, looked up): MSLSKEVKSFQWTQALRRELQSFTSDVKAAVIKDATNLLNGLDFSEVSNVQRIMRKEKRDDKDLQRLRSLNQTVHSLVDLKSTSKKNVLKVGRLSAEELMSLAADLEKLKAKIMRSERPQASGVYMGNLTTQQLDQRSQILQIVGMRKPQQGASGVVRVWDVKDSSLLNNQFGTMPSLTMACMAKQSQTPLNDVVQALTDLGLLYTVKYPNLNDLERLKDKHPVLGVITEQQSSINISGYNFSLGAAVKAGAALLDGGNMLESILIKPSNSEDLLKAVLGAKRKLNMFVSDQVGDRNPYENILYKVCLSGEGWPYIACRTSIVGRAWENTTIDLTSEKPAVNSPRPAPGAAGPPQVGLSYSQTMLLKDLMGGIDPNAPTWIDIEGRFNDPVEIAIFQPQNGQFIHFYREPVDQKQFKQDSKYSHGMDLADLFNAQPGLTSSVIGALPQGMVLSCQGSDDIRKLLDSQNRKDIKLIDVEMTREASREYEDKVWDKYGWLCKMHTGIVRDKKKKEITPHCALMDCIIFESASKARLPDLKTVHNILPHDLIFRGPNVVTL
DNA dC->dU-editing enzyme APOBEC-3G (Homo sapiens), sequence (Q9HC16 whole entry, looked up): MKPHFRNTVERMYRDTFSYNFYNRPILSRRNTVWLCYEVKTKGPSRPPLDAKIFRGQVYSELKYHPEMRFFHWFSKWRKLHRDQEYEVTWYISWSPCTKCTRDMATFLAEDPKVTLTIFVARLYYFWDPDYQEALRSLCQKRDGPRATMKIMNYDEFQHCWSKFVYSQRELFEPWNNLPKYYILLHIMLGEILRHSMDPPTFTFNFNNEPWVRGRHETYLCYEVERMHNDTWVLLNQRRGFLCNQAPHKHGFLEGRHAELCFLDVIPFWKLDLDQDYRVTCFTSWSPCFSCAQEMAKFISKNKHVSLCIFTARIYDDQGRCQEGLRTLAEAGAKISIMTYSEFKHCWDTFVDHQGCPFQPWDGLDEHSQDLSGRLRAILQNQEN
Cytochrome P450 1A2 (Homo sapiens), sequence (P05177 whole entry, looked up): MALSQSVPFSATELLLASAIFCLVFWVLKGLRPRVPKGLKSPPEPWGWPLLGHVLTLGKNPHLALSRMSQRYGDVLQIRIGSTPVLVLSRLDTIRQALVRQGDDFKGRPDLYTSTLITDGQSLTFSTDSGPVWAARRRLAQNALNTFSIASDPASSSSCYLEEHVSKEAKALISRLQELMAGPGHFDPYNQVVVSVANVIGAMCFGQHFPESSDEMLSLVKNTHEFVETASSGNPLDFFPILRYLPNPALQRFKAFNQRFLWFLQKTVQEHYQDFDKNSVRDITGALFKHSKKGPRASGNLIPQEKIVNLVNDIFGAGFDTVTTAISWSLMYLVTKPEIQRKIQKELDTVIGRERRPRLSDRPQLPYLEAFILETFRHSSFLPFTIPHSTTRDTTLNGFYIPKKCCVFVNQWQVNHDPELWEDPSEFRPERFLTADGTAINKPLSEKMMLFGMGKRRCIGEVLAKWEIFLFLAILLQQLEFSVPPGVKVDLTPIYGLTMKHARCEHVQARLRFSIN
Cytochrome P450 2C9 (Homo sapiens), sequence (P11712 whole entry, looked up): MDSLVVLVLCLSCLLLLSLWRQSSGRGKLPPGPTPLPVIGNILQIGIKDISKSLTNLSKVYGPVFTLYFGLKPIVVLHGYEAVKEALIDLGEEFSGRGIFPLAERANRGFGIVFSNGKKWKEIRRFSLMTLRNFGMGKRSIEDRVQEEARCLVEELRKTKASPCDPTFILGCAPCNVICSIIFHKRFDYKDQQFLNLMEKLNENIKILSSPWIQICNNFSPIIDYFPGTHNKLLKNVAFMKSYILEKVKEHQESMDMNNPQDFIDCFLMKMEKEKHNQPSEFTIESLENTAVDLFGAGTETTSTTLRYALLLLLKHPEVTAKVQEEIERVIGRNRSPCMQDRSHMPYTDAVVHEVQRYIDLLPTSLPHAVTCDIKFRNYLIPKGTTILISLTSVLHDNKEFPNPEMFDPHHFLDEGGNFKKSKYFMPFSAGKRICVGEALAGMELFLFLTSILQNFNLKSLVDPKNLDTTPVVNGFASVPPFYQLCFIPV
Ubiquitin carboxyl-terminal hydrolase 1 (Homo sapiens), sequence (O94782 whole entry, looked up): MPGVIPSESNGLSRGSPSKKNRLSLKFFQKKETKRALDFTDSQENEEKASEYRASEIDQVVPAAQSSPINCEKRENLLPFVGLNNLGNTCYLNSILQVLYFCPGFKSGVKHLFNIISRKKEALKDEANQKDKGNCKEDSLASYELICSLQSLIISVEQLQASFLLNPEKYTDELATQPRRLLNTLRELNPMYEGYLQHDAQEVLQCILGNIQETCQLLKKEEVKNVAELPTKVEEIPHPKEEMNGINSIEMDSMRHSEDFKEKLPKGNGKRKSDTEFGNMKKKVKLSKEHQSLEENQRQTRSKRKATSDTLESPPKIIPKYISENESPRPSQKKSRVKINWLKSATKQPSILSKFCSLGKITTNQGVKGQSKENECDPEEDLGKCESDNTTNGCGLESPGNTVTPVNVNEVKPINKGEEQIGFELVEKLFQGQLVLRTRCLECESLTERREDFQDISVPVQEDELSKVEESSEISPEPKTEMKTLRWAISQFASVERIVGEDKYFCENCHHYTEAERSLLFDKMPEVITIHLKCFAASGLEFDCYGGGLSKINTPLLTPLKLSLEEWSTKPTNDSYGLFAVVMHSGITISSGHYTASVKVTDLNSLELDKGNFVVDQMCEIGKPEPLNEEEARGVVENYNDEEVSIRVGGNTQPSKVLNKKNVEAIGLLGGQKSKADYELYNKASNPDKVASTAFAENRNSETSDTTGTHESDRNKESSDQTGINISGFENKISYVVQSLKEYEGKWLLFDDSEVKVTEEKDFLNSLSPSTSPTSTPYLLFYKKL

Clc1cncc(N2CCNCC2)n1
Potency [1]: 2 µM (active)
Potency [2]: > 46 µM (inactive)
Potency [3]: > 46 µM (inactive)
outcome [4]: inactive
Potency [5]: 2 µM (active)
Potency [6]: inactive
Potency [7]: inactive
Potency [8]: inactive
Potency (Furin (Homo sapiens)): 24.1 µM (active) and 10.8 µM (active)
Potency [9]: 24.1 µM (active) and 8.57 µM (active)
Potency [10]: inactive
Potency [11]: 15 µM (active)
Potency [12]: inactive
Potency [13]: inactive
Potency [14]: inactive
Potency [15]: inactive

CC1OC(O[C@H]2C[C@@H](O)[C@]3(CO)[C@H]4[C@H](O)C[C@]5(C)[C@@H](C6=CC(=O)OC6)CC[C@]5(O)[C@@H]4CC[C@]3(O)C2)C(O)C(O)C1O (some centres not stated)
Potency (Furin (Homo sapiens)): inactive
Potency [13]: inactive
Potency [15]: 0.147 µM (active)

COC(=O)C12OCC34C(CC5C(C)=C(O)C(=O)CC5(C)C3C(O)C1O)OC(=O)C(OC(=O)C=C(C)C)C24 (configuration not stated)
Potency [16]: inactive

CCCCC/C=C\C/C=C\C/C=C\C/C=C\CCCCCC(=O)NCCO
activity change, negative = inhibition [11]: 3.5% [at 6.83 µM] (inactive)

CN1CC[C@@]23CCCCC2C1Cc1ccc(O)cc13 (some centres not stated)
Potency (Furin (Homo sapiens)): inactive
Potency [13]: inactive
Potency [14]: inactive
Potency [15]: inactive
Potency [17]: inactive
max response [18]: 30% (inactive)
Potency [19]: 35.5 µM (active)

O=C1CC2OCC=C3CN4CCC56c7ccccc7N1C5C2C3CC46 (configuration not stated)
Potency [11]: inactive

C[C@H]1O[C@@H](O[C@H]2[C@@H](O)C[C@H](O[C@H]3[C@@H](O)C[C@H](O[C@H]4CC[C@]5(C)C6CC[C@]7(C)[C@@H](C8=CC(=O)OC8)CC[C@]7(O)C6CC[C@@H]5C4)O[C@@H]3C)O[C@@H]2C)C[C@H](O)[C@@H]1O (some centres not stated)
Potency (Furin (Homo sapiens)): inactive
Potency [11]: inactive
Potency [13]: inactive
Potency [14]: inactive
Potency [15]: 0.147 µM (active)
Potency [19]: inactive

O=c1c(O)c(-c2ccc(O)c(O)c2)oc2c(O)c(O)cc(O)c12
Potency [20]: inactive
Potency [21]: inactive
outcome [22]: inactive
Potency (Furin (Homo sapiens)): inactive
Potency [23]: 22.4 µM (active)
Potency [12]: 11.2 µM (active)
Potency [24]: 158 µM (active)
Potency [25]: 100 µM (active)
activity change, negative = inhibition [15]: 35.9% [at 5.25 µM] (inactive)

c1ccc2sc(C3(NCC4CC4)CCCCC3)cc2c1
Potency [11]: inactive

C[C@H](NC(=O)[C@@H](N)Cc1ccc(O)cc1)C(=O)NCC(=O)N(C)[C@@H](Cc1ccccc1)C(=O)N[C@H](CO)CCS(C)=O (some centres not stated)
activity change, negative = inhibition [11]: 4.8% [at 6.83 µM] (inactive)

CC1O[C@@H](O[C@@H]2C(O)C[C@H](O[C@@H]3C(O)C[C@@H](OC4CC[C@@]5(C)C6CC[C@]7(C)C(C8=CC(=O)OC8)CC[C@@]7(O)C6CC[C@@H]5C4)OC3C)OC2C)CC(O)[C@H]1O (some centres not stated)
activity change, negative = inhibition ([26]; at 57.5 µM (top of the series)): 3.23% (inactive)
max response ([26]; measured here: cell count channel max response): 20.2%
max response ([26]; measured here: lipid channel max response): 25.7%
Potency (Furin (Homo sapiens)): inactive
Potency [13]: inactive
Potency [15]: 0.208 µM (active)
